Among the data in PubChem BioAssay are log fold change Tl+ flux values, retold here.

Holding throughout (experiment): modulators of BK channel variants, profiling panel, selectivity assay, cell-based, U2OS BacMam, thallium flux, beta subunits (AID 1259406);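 also: initial slope of Thallos dye fluorescence rise after thallium is added; log ratio against the mean of 0.3% DMSO vehicle wells on the same plate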
The subject of experiment [1] is F380Y. The conditions noted are these: at 30 µM.
The subject of experiment [2] is F380Y/beta1. The conditions noted are these: at 30 µM.
Experiment [3] has as its system F380Y/beta2Delta. The conditions noted are these: at 30 µM.
In experiment [4] the test system is F380Y/beta4. The conditions noted are these: at 30 µM.
Experiment [5] has as its target Calcium-activated potassium channel subunit alpha-1 (Homo sapiens) + Leucine-rich repeat-containing protein 26 (Homo sapiens) (UniProt Q12791+Q2I0M4). Particulars: F380Y/Slo1WT/gamma1, at 30 µM.
The test system of experiment [6] is R275C. The conditions noted are these: at 30 µM.
The test system of experiment [7] is R275C/beta1. Particulars: at 30 µM.
Experiment [8] relates to R275C/beta2Delta. Particulars: at 30 µM.
Experiment [9] deals with R275C/beta4. The conditions noted are these: at 30 µM.
The subject of experiment [10] is R275C/Slo1WT/beta2. Particulars: at 30 µM.

Values without a mark were called inactive. The source made the active and inactive calls.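 The calls were made as follows: active = thallium flux through the channel raised or lowered by more than 3 SD from vehicle-only wells, actives on both sides; inactive = the rest.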

Calcium-activated potassium channel subunit alpha-1 (Homo sapiens) + Leucine-rich repeat-containing protein 26 (Homo sapiens), sequence (Q2I0M4 whole entry, looked up, one chain of several): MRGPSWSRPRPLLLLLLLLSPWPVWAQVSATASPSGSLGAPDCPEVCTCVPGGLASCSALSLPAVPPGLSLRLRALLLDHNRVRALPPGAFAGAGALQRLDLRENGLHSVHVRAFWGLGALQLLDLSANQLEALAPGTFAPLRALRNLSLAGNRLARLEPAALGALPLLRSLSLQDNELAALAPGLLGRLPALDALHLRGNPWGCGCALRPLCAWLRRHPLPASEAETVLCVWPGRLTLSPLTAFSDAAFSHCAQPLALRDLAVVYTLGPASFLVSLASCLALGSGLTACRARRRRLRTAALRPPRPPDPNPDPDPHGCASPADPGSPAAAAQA

With `CC12CC=C(C#N)C1(C)CC=C2C#N` (stereo not given), the log fold change Tl+ flux in [1] is 0.0296; in [2] it was 0.00573; in experiment [3], 0.0262; in [4], 0.00555; in experiment [5], 0.0366; in experiment [6], -0.017. For the same molecule, the log fold change Tl+ flux in [7] is 0.0163; in [8], -0.011; in [9], 0.0134; in experiment [10], -0.00417.
With `COC(=O)C(O)(c1ccc(NC(=O)c2ccc(Cl)c(Cl)c2)cc1)C(F)(F)F` (stereo not given), the log fold change Tl+ flux in experiment [1] is -0.0296; in [2], 0.0948 (active); in [3], -0.0715; in experiment [4], 0.112 (active); in experiment [5] it was 0.0984; in experiment [6] it was 0.0903 (active). In addition, the log fold change Tl+ flux is 0.216 (active) in [7], 0.0948 (active) in experiment [8], 0.263 (active) in experiment [9] and 0.0206 in [10].
As to `COc1cc(C(F)(F)F)nc2ccc(C#CCOC(=O)Nc3cccc(Cl)c3)cc12`, the log fold change Tl+ flux was -0.0208 in [1]; 0.0282 in experiment [2]; -0.0312 in experiment [3]; 0.0143 in experiment [4]; -0.0274 in experiment [5]; -0.0392 in [6]. For the same molecule, the log fold change Tl+ flux in experiment [7] is -0.0781; in [8], -0.0125; in [9] it was -0.00958; in experiment [10] it was 0.0405.
On to `NC(=NNC(=O)c1cccnc1)c1ccncc1`, for which the log fold change Tl+ flux in experiment [1] was 0.0309; in experiment [2], -0.00892; in experiment [3], 0.0142; in [4], 0.00925; in [5], -0.00474; in experiment [6] it was -0.039. Besides, the log fold change Tl+ flux was 0.0056 in experiment [7], 0.00736 in experiment [8], 0.00943 in experiment [9] and -0.0381 in experiment [10].
For `Cc1cc2c(cc1C)CSC(c1ccco1)SC2`, the log fold change Tl+ flux in [1] is -0.0256; in [2], 0.0185; in [3], 0.0283; in experiment [4] it was -0.0391; in [5] it was 0.00632; in [6], -0.00435. The log fold change Tl+ flux in experiment [7] was 0.035; in experiment [8], 0.055; in experiment [9] it was 0.0187; in experiment [10] it was -0.0173.
As for `CC(=O)OCC(OC(C)=O)C(OC(C)=O)C(OC(C)=O)C(C#N)OC(C)=O` (stereo not given), the log fold change Tl+ flux was 0.0435 in experiment [1]; -0.00373 in experiment [2]; 0.0398 in experiment [3]; 0.0383 in experiment [4]; -0.00671 in [5]; -0.00122 in experiment [6]. The log fold change Tl+ flux in [7] is -0.0156; in experiment [8], 0.0587; in experiment [9] it was -0.0186; in [10], -0.0705.
Consider `O=C(NNC(=O)c1ccc2nonc2c1)c1cccc(C(F)(F)F)c1`, for which the log fold change Tl+ flux in experiment [1] is 0.0115; in experiment [2], 0.037; in experiment [3], 0.0509; in experiment [4], 0.00874; in [5], -0.0024; in experiment [6] it was 0.0381. For the same molecule, the log fold change Tl+ flux was 0.0483 in [7], 0.036 in experiment [8], 0.0129 in experiment [9] and -0.0326 in [10].
Consider `Oc1ccccc1C=NCCN=Cc1ccccc1O`, for which the log fold change Tl+ flux in experiment [1] is -0.0379; in experiment [2], -0.0045; in experiment [3], 0.0233; in [4], 0.122 (active); in experiment [5] it was 0.00734; in experiment [6] it was 0.0166. In addition, the log fold change Tl+ flux in experiment [7] was -0.00586; in experiment [8], 0.0216; in [9] it was 0.00607; in experiment [10], 0.0616.
For the molecule `N#CC(CCC(=O)O)(CCC(=O)O)S(=O)(=O)c1ccccc1`, the log fold change Tl+ flux in experiment [1] was 0.0317; in experiment [2], 0.000152; in experiment [3], -0.0465; in experiment [4], -0.00447; in [5], 0.0235; in experiment [6] it was 0.0374. For the same molecule, the log fold change Tl+ flux in experiment [7] was 0.0216; in experiment [8] it was 0.0211; in [9] it was -0.014; in experiment [10] it was 0.0459.
For the molecule `O=C(CC(=O)NNC(=O)c1ccc(F)cc1)NNC(=O)c1ccc(F)cc1`, the log fold change Tl+ flux in [1] is 0.0677; in [2] it was -0.0109; in [3], 0.0456; in experiment [4], -0.0066; in experiment [5], -0.0103; in experiment [6], -0.0271. The log fold change Tl+ flux in experiment [7] was 0.0179; in experiment [8], 0.0309; in experiment [9], -0.00647; in experiment [10], -0.086.
Regarding `CCCn1c(=O)c(Br)cn(-c2ccccc2C)c1=O`, the log fold change Tl+ flux in experiment [1] was -0.00732; in [2], -0.0448; in experiment [3] it was -0.0565; in experiment [4] it was 0.00537; in [5], -0.011; in [6], 0.0371. Also, the log fold change Tl+ flux is 0.0334 in experiment [7], -0.00562 in experiment [8], 0.00534 in [9] and 0.0347 in experiment [10].
Regarding `COc1ccc2c(OC(C)=O)coc2c1`, the log fold change Tl+ flux in experiment [1] is 0.00358; in experiment [2], -0.0482; in [3], -0.00847; in [4], -0.0157; in experiment [5], -0.0163; in [6], 0.00531. Further, the log fold change Tl+ flux was -0.00826 in experiment [7], 0.012 in experiment [8], 0.0182 in experiment [9] and -0.00513 in experiment [10].
For the molecule `Fc1ccc(CCc2ccc(F)cc2)cc1`, the log fold change Tl+ flux in experiment [1] was -9.9e-05; in experiment [2], -0.0289; in [3], 0.0449; in [4], 0.0131; in experiment [5], 0.0118; in experiment [6] it was 0.0179. For the same molecule, the log fold change Tl+ flux in experiment [7] is 0.0162; in experiment [8] it was 0.0454; in experiment [9] it was 0.0168; in experiment [10], -0.0303.
